According to PubChem BioAssay AID1789 (The Scripps Research Institute Molecular Screening Center, 2009):
Several values for one entry are separate records, joined by “and”; a condition that tells them apart may be missing. Identical values can stand only once. Out of some 290,000 compounds screened, about 2,700 (0.93%) were called active. The list comes from a sample in which actives are over-represented; it also holds similar structures and randomly drawn compounds. A number with no mark means an inactive call.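 Rule for the calls: active = inhibition above the screen-wide mean plus 3 SD, computed separately per campaign (cut at about 16% in these data); inactive = the rest.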

These compounds were tested on Heat shock protein HSP 90 (rabbit reticulocyte lysate; luciferase refolding) (assay: HSP90 inhibitors, primary screen, cell lysate, luminescence (AID 1789;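 note: 0% = DMSO wells and 100% = 60 µM geldanamycin wells; inhibitors lower the luminescence because luciferase stays unfolded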)). Conditions: 3 h, at 5.6 µM, hits give high values.

SMILES	inhibition
COC(=O)c1ccc(COc2ccc(C#N)cc2)o1	-2.93%
O=C(Nc1cccc(S(=O)(=O)Nc2ccc(Cl)cc2)c1)c1ccc2c(c1)OCCO2	-6.31%
CCn1cc(CN2CCC(C(=O)Nc3cccc(-c4cccc(Cl)c4)c3)CC2)cn1	7.07%
C=CCn1c(C)cc(C(=O)CN2C(=O)c3ccccc3C2=O)c1C	-0.12%
CN(C)c1ccc(-n2cccc2/C=C2/SC(=Nc3ccc(F)cc3)NC2=O)cc1	-2.27%
Cc1sc2ncn(CC(=O)NCCCC(=O)N3CCN(c4ccccc4F)CC3)c(=O)c2c1C	-3.37%
CC(C)CNC(=O)/C=C/C(=O)O	0.58% and -0.1%
Cc1nc2cc3c(cc2s1)OCO3	5.26%
O=C(OCc1ccc(Br)cc1)c1cccc(-c2nnc(-c3ccccc3)o2)c1	3.03%
COc1cc(C2C(C(=O)OCCC#N)=C(C)NC3=C2S(=O)(=O)c2ccccc23)cc(OC)c1OC (stereo unspecified)	3.37%
N/C(=N\OC(=O)c1ccc([N+](=O)[O-])cc1)c1ccccn1	2.51%
CCS(=O)(=O)N1CCCC(C(=O)NCc2ccc(C)cc2)C1 (stereo unspecified)	-1.37%
Nc1ccc(-c2sc(N)nc2-c2ccccc2)cc1	-4.32%
Cn1c(SCC(=O)N2CCCC2)nnc1-c1cccs1	-5.69%
Cc1nn(Cc2ccccc2)c(Cl)c1C(=O)OC1CCOC1=O (stereo unspecified)	-0.01%
CCC(=O)Nc1c(S(=O)(=O)c2ccccc2)c2nc3ccccc3nc2n1Cc1ccccc1	5.13%
Clc1c(OCCCn2ccnc2)ccc2ccccc12	1.78%
Clc1ccc(Nc2nc(-c3cccs3)cs2)nc1	6.93%
O=C(Nc1cccnc1)c1noc2c1CCCCC2	39.9% (active)
CCOC(=O)C1=C(c2ccc(OC)cc2)C(=O)c2ccccc2C1=O	87.2% (active)
CC1CCCCN1CCCNc1ccc(C(CC(N)=O)NC(=O)c2ccccc2)cc1[N+](=O)[O-] (stereo unspecified)	-2.66%
NC1=NN(c2cccc(C(=O)O)c2)C(=O)C1	3.9%
O=C(O)c1cc2c(cc1NC(=O)c1c(F)cccc1Cl)OCCCO2	1.02%
Cc1ccc(NC(=S)N(CCCN2CCCC2)Cc2cccn2Cc2ccc(Cl)cc2)cc1	2.82%

SMILES	inhibition
CCOc1ccc(N/C=C/C(=O)c2cc(OC)c(OC)c(OC)c2)cc1	-0.12%
COc1ccc(/C=N/Nc2nc(-c3ccc(C)cc3)c(C#N)c(=O)[nH]2)cc1	-6.02%
NS(=O)(=O)c1cccc(NC(=O)CSc2nc3ccccc3n2-c2ccccc2)c1	2.1%
CC(=O)N1CCC(C(=O)OCc2ccc(Cl)cc2)(c2ccccc2)CC1	-1.35%
Cn1cccc1-c1nc2ccccc2n1C	2.48%
COc1ccc(/C(C)=N\NC(=O)c2ccc(-c3ccccc3)cc2)c(F)c1	-2.33%
COC(=O)c1cccnc1NC(=S)NC(C)C	-2.4%
Cc1ccc(NC(=O)C(=O)NCc2ccco2)c(C)c1	-1.76%
COCCn1c(SCc2nnc(-c3ccc(OC)c(OC)c3)o2)nc2sc3c(c2c1=O)CCC3	1.74%
O=C(NCCCN1CCCC1=O)C(=O)NCC1OCCN1S(=O)(=O)c1ccc(Br)cc1 (stereo unspecified)	-3.67%
COc1ccc2cc(S(=O)(=O)Nc3ccccn3)ccc2c1	-2.45%
CCOC(=O)CNC(=O)c1nn(-c2cccc(OC)c2)c(=O)c2ccccc12	20.7% (active)
O=C(O)c1ccc(/C=N/Nc2nc(N3CCCCC3)nc(N3CCCCC3)n2)cc1	1.51%
Cc1cccc(NC(=O)c2ccc(COc3ccccc3[N+](=O)[O-])o2)n1	-1.06%
C=CCn1c(C)cc(C2=NNC(=NCC)SC2)c1C	44.5% (active)
COc1cc(/C=N/NC(=O)c2ccccc2)ccc1OS(=O)(=O)c1ccccc1	-0.09%
O=C(Nc1ccccc1F)c1ccc2c(c1)OCO2	4.08%
O=C(CCCC(=O)N1CCN(c2cccc(Cl)c2)CC1)c1ccccc1	-3.4%
O=C(Cc1ccccc1)N1CCN(S(=O)(=O)c2ccc([N+](=O)[O-])cc2)CC1	20% (active)
C=CCSc1nsc(NC(=O)Nc2cccc(C(C)=O)c2)n1	-1.06%
CCOc1ccc(OCc2ccc(C(=O)N(C)c3ccccc3)o2)cc1	23% (active)
COC(=O)c1ccccc1NC(=O)CSc1n[nH]c(-c2ccncc2)n1	-0.92%
N#C/C=C\Oc1ccc(Cl)cc1N	19.9% (active)
CCOC(=O)N1CCN(Cc2nc3c(c(=O)n(C)c(=O)n3C)n2Cc2ccccc2)CC1	57.6% (active)

SMILES	inhibition
O=C(Nc1cccc(Cl)c1)C1CCCN(c2cnccn2)C1 (stereo unspecified)	-2.56%
CC(=O)Nc1ccc(-c2nc3ccccc3o2)cc1	2.88%
COc1cccc(C(=O)N/N=C(\C)c2cccc(NC(=O)c3ccc(F)cc3)c2)c1OC	-0.84%
CC(C)Cn1cnc2c1c(=O)n(CC(=O)NN)c(=O)n2Cc1ccccc1	-0.47%
Cc1ccc(NC(=O)C(=O)NCc2ccc(/C=N/NC(=O)c3c(C)nc4cc(C)ccn34)o2)cc1	0.35%
CC(NC(=O)COc1ccccc1)C(=O)NC1=NCCS1 (stereo unspecified)	-0.56%
Cc1nc(-c2ccc([N+](=O)[O-])cc2)c(-c2ccccc2)o1	10.2%
Cc1ccc(-c2csc(NNC(=O)c3ccccc3)n2)cc1	0.18%
O=C(CN1CCN(c2ccccn2)CC1)N1CCc2ccccc21	2.52%
Cc1ccc(-n2c(SCC(=O)Nc3ncc(Cl)cc3Cl)nc3ccccc32)cc1	19.5% (active)
CCc1ccc(Nc2ncc3c(n2)CC(c2ccco2)CC3=O)cc1 (stereo unspecified)	22% (active)
CCn1c(CC(=O)Nc2ccccc2C)nnc1SCC(=O)NC1=NCCS1	3.37%
COc1ccc(N2CCN(C(=O)C3CCN(C(=O)c4ccccc4Cl)CC3)CC2)cc1	1.46%
Cc1ccc(N/C=C/C(=O)c2ccccc2)cc1C	-2.61%
CCOc1ncccc1C(=O)OCc1cn2cc(Cl)ccc2n1	-0.94%
Cc1onc(-c2ccccc2)c1C(=O)N1CCN(S(=O)(=O)c2ccccc2C(F)(F)F)CC1	-1.81%
COC(=O)c1ccc(Nc2ncnc3sccc23)cc1	-0.64%
COc1cc(NC(=O)CSc2ccc(-c3cccnc3)nn2)cc(OC)c1	-0.99%
O=C(C1CCN(Cc2ccc(Cl)cc2)CC1)N1CCN(Cc2ccc3c(c2)OCO3)CC1	3.57%
COc1cc2c(cc1OC)C(c1ccccc1Br)NC(=O)C2 (stereo unspecified)	-0.82%
O=S(=O)(c1ccccc1)c1nc(-c2ccccc2)oc1NCCCN1CCOCC1	-4.19%
O=C(CN1C(=O)c2ccccc2S1(=O)=O)N1CCc2ccccc21	56.6% (active)
COc1cccc(N(CC(=O)NC2CCCC2)C(=O)Cn2nnc(-c3ccc(C)o3)n2)c1	0.72%
Cn1cc([N+](=O)[O-])c(C(=O)Nc2cnn(Cc3ccc(F)cc3)c2)n1	-0.28%

SMILES	inhibition
CN1CCN(S(=O)(=O)c2cccc(C(=O)O)c2)CC1	-1.11%
CCCCCNC(=O)c1cccnc1SCC(=O)Nc1ccccc1OC	0.66%
CCCCOCCCNC(=O)c1ccccc1OCC	29.5% (active)
O=C1CCC(C(=O)N2CCC(O)(c3ccccc3)CC2)CN1CCc1ccccc1 (stereo unspecified)	-4.78%
O=C1c2ccccc2C(Nc2ccc3c(c2)OCCO3)N1Cc1ccco1 (stereo unspecified)	16.6% (active)
Oc1ccc(N=Nc2nccs2)c(O)c1	0.13%
COCCN(C(=O)CCC(=O)Nc1nccs1)C(C(=O)NCCC(C)C)c1ccc(F)cc1 (stereo unspecified)	2.45%
Cc1nc([N+](=O)[O-])cn1CC(=O)Nc1ccc(Cl)cc1	-5.8%
O=C(OCc1ccc(-c2ccccc2)cc1)c1cccc(O)c1	18.4% (active)
S=c1[nH]nc(-c2ccco2)n1/N=C/c1ccccc1	1.32%
O=C(CN1C(=O)c2ccccc2S1(=O)=O)NC1CCCCC1	0.8%
Cc1ccnc(N2C(=O)c3ccccc3C2Nc2ccc3c(c2)OCCO3)c1 (stereo unspecified)	1.87%
C=CCc1cc(S(=O)(=O)c2ccc(O)c(CC=C)c2)ccc1O	-0.52%
NC(=O)Cc1ccc2sc(-c3ccccc3)nc2c1	16.4% (active)
Cc1nc2ccc(C(=O)N/N=C/c3ccc(O)cc3)cc2[nH]1	1.87%
Cc1cnc(NC(=O)c2ccccn2)s1	21% (active)
Clc1ccc2nc(CSc3ccccc3)cn2c1	25.5% (active)
CCN(C(=O)Cc1c(C(=O)O)n(CC)c2ccccc12)c1ccccc1C	-6.6%
COc1ccc(/C=N/NC(=O)c2ccc3c(c2)OCCO3)c(OC)c1	2.94%
COC(CNC(=O)c1ccc2c(c1)ncn2-c1cc(C)cc(C)c1)OC	-2.44%
CCN(C(=O)COc1ccc(C(=O)c2ccccc2)cc1)c1ccccc1	2.9%
Cc1cc(C)cc(NC(=O)NC2CCCCCCC2)c1	-3.82%
Cc1ccc(C)c(OCc2cc(C(=O)N3CCN(c4cnccn4)CC3)no2)c1	-6.08%
O=C(Cc1ccccc1)NNS(=O)(=O)c1ccc([N+](=O)[O-])cc1	-2.29%
